Results from PubChem BioAssay.
Active and inactive are the calls of the source. Unless noted, how the calls were made is not given here.

What was measured:
[1] = test system: Wnt5a (protein binding on small-molecule microarray); test: Wnt5a binders on small-molecule microarray, primary screen, biophysical, 635/667 nm fluorescence (AID 1142); conditions: 635 nm fluorescence, higher = more signal;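 further: fluorescence read at 667 nm with signal to noise per printed feature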
[2] = cell viability in Huh7 cells, primary screen, cytotoxicity control for HCV replication inhibitor project, CellTiter-Glo luminescence, basal, 48 h (AID 1143); conditions: Huh7 HCV replicon, higher = more signal, called active from +8 up or from −8 down;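 further: Huh7 hepatoma cells carrying a hepatitis C replication reporter with no stimulus; test concentration not given here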
[3] = P. aeruginosa biofilm formation inhibitors, primary screen, PAO1 strain, BacTiter-Glo luminescence, LB-PBS (AID 1144); conditions: 12 h, higher = more signal
[4] = CREB reporter modulators without forskolin, primary screen, cell-based, PC12, CRE-LacZ reporter, unstimulated (AID 1145); conditions: no forskolin, luminescence, 4.5 h, higher = more signal, called active from +8 up or from −8 down
[5] = CREB reporter modulators under forskolin, primary screen, cell-based, PC12, CRE-LacZ reporter, forskolin-stimulated (AID 1146); conditions: luminescence, 4.5 h, higher = more signal, called active from +8 up or from −8 down;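 further: PC12 cells with 6xCRE LacZ reporter stimulated by forskolin 10 µM; beta-galactosidase reporter signal reflecting CREB driven transcription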
[6] = molecular target: Streptavidin (Streptomyces avidinii) (UniProt P22629); test: streptavidin binders on small-molecule microarray, primary screen, artefact control for SMM compound annotation, biophysical, 635/667 nm fluorescence (AID 1147); conditions: streptavidin binding, higher = more signal;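 further: signal reflects streptavidin binding to arrayed compounds as a control protein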
[7] = small-molecule binders of probe aInhba, primary screen, biochemical, small-molecule microarray, 635/667 nm fluorescence (AID 1148); conditions: higher = more signal;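 further: score merges 667nm spot fluorescence with signal-to-noise for antibody binding to printed compounds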
Torsin-1A (Homo sapiens) [8] = molecular target: Torsin-1A (Homo sapiens) (UniProt O14656); test: torsin A binders from cell lysate, primary screen, small-molecule microarray, wild-type, 635/667 nm (AID 1149); conditions: COS7 hTOR1A-WT lysate, 635 nm fluorescence, higher = more signal
Torsin-1A (Homo sapiens) [9] = molecular target: Torsin-1A (Homo sapiens) (UniProt O14656); test: small-molecule binders of mutant TOR1A in lysate, primary screen, cell lysate, small-molecule microarray, COS7 lysate, 635/667 nm fluorescence (AID 1150); conditions: COS7 hTOR1A mutant lysate, 635 nm fluorescence, higher = more signal;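 further: score pools 667 nm emission and signal to noise measuring lysate protein binding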
[10] = test system: Sonic hedgehog protein (Shh); test: small-molecule binders of Shh protein, primary screen, biochemical, small-molecule microarray, 635/667 nm fluorescence (AID 1151); conditions: small-molecule microarray binding, 635 nm fluorescence; higher = more signal;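 further: Shh protein binding to compounds spotted on small-molecule microarray slides; score combines spot fluorescence intensity with signal-to-noise across triplicate slides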

Sequence of Torsin-1A (Homo sapiens) (O14656 whole entry, looked up): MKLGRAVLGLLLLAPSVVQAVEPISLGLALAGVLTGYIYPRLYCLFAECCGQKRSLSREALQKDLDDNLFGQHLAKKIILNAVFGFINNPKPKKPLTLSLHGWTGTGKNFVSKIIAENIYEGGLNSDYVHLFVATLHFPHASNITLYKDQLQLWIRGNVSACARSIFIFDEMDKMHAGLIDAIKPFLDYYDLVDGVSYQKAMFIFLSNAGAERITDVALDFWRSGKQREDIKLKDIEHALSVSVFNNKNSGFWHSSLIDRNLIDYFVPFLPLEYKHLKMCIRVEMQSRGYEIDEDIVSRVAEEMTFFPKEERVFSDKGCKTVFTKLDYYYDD
Sequence of Streptavidin (Streptomyces avidinii) (P22629 whole entry, looked up): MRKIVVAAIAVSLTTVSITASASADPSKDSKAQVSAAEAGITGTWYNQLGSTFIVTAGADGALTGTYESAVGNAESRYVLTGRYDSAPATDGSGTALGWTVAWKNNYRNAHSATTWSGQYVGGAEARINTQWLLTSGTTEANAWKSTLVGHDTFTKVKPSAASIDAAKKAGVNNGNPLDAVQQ

SMILES	composite z-score [1]	z-score [2]	z-score [3]	z-score [4]	z-score [5]	composite z-score [6]	composite z-score [7]	composite z-score (Torsin-1A (Homo sapiens) [8])	composite z-score (Torsin-1A (Homo sapiens) [9])	composite z-score [10]
CCOC(=O)C1=CCC(c2ccc(C#N)cc2)N(S(=O)(=O)c2ccc(C)cc2)C1 (stereo not given)	0.445	-4.77 (inactive)	-0.0317 (inactive)	0.22 (inactive)	-0.986 (inactive)	1.87	0.211	0.375	0.709	0.409
CCCCCN1CC=CC23O[C@@H]4C=CCOC(=O)[C@@H]4[C@H]2C(=O)N(CCCO)[C@@H]3C1=O (stereo not given in full)	-0.465	-2.93 (inactive)	-1.87 (inactive)	-1.85 (inactive)	-0.771 (inactive)	-0.866	-0.208	2.03	2.31	1.25
COCCCNC(=O)[C@@]1(c2ccc([N+](=O)[O-])cc2)CC(=O)N(CC23CC4CC(CC(C4)C2)C3)[C@@H]1c1ccc(CO)cc1	0.459	-4.39 (inactive)	-1.51 (inactive)	-0.179 (inactive)	-0.284 (inactive)	0.0765	-0.0018	1.02	0.894	2.13
CCOC(=O)C[C@H]1[C@H](OC(=O)c2ccc(-c3ccccc3)cc2)[C@@H](NC(=O)c2ccc3ccccc3c2)c2cc(OCCCO)ccc2N1C(=O)Cc1ccc(OC)cc1	0.266	0.359 (inactive)	-0.599 (inactive)	-1.01 (inactive)	0.809 (inactive)	-0.0829	-0.0954	0.0044	-0.497	-0.0004
N[C@@H](Cc1ccccc1)Cn1cc(-c2ccccc2)nn1	-0.15	-2.58 (inactive)	-0.244 (inactive)	0.0035 (inactive)	0.292 (inactive)	0.861	-0.0963	-0.0409	-0.0827	0.0939
Cc1cc(C)c(C(O)C2C=CC3C(=O)N(c4ccccc4)C(=O)C3N2Nc2ccc(C#N)cc2)c(C)c1 (stereo not given)	0.461	0.287 (inactive)	-1.36 (inactive)	0.246 (inactive)	1.19 (inactive)	2	0.427	0.221	1.51	-0.438
C=CC[C@]1(C(=O)N2CCOCC2)N=C(c2ccc(OCCCO)cc2)O[C@H]1c1ccccc1	0.514	-2.02 (inactive)	-0.248 (inactive)	1.34 (inactive)	-0.302 (inactive)	0.954	0.0561	-0.267	0.96	-0.509
O=C1c2ccccc2[C@@]2(Cc3ccccc3N(Cc3ccccc3)C2=O)[C@H](c2ccc(CO)cc2)N1C1CCCCC1	0.149	0.608 (inactive)	0.0703 (inactive)	0.0924 (inactive)	0.0935 (inactive)	-0.258	-0.0933	0.177	-0.269	1.08
N#Cc1ccc(NN2C(C(O)C3CCCCC3)C=CC3C(=O)N(c4ccccc4)C(=O)C32)cc1 (stereo not given)	0.4	0.124 (inactive)	-0.984 (inactive)	0.808 (inactive)	1.47 (inactive)	1.75	0.134	0.439	0.361	-0.81
C=CCC(OC(C)=O)[C@@H]1[C@@H](N(Cc2ccc(-c3cccc(C(F)(F)F)c3)o2)C(=O)c2ccc(C)cc2)c2cc(OCCCO)ccc2N1C(=O)c1ccc(-c2ccccc2)cc1 (stereo not given in full)	0.0167	0.224 (inactive)	-0.747 (inactive)	-0.463 (inactive)	-0.183 (inactive)	0.535	0.0154	-0.245	-0.141	1.32
O=C(CCN1CCOCC1)c1cccc(O)c1	0.361	-2.97 (inactive)	-0.779 (inactive)	0.182 (inactive)	5.37 (inactive)	0.802	-0.0962	2.59	1.38	1.82
Cc1ccc(S[C@]2(C(=O)NCCN3CCOCC3)CC(=O)N(Cc3cc(C(F)(F)F)cc(C(F)(F)F)c3)[C@@H]2c2ccc(CO)cc2I)cc1	-0.314	-2.42 (inactive)	-0.956 (inactive)	0.389 (inactive)	-0.0376 (inactive)	-0.71	-0.183	-2	0.561	-0.4
CC(C)(C)OC(=O)CC[C@@]1(C(=O)O)N=C(c2ccc(OCCCO)cc2)O[C@@H]1c1ccccc1N=[N+]=[N-]	0.52	0.0429 (inactive)	0.561 (inactive)	-0.183 (inactive)	-0.406 (inactive)	1.01	0.179	1.21	1.22	-0.905
CC(C)C(=C=CC[C@@H](O)c1ccccc1OCCO)C[C@@H](O)c1ccccn1	-0.0212	-1.3 (inactive)	0.497 (inactive)	1.19 (inactive)	-0.3 (inactive)	-0.0132	0.0275	0.276	-0.303	1.14
CCCCC=C[C@@H](NC(=O)c1ccc(C(=O)OC)cc1)c1ccccc1	0.301	-2.79 (inactive)	0.806 (inactive)	-0.185 (inactive)	1.11 (inactive)	0.994	0.143	-0.225	0.241	0.185
O=C1OCCC=C[C@H]2OC34C=CCN(c5ccc6ccccc6c5)C(=O)[C@H]3N(CCCCCO)C(=O)[C@@H]4C12 (stereo not given in full)	-0.288	0.0855 (inactive)	-1.17 (inactive)	0.0645 (inactive)	-0.206 (inactive)	0.136	-0.0471	0.592	1.8	0.157
COc1ccc([Si](C)(C)[C@@H]2[C@@H](CCn3cc([C@H](O)c4ccccc4)nn3)O[C@]3(C(=O)N(Cc4ccc(N5C(=O)c6cccc7cccc5c67)cc4)c4ccccc43)[C@H]2C)cc1	-0.179	-4.7 (inactive)	0.364 (inactive)	1.22 (inactive)	-1.68 (inactive)	-0.378	-0.0762	-0.0204	-0.169	-0.0774
COCCOC(=O)N1C(=O)[C@@]2(c3cc(C#CC4(O)CCCCCC4)ccc31)[C@H](C(=O)N1CCCCCCC1)[C@H]1C(=O)O[C@H](c3ccccc3)[C@H](c3ccccc3)N1[C@@H]2c1ccccc1OCCO	0.647	-5.2 (inactive)	0.148 (inactive)	0.749 (inactive)	-0.551 (inactive)	1.96	1.22	0.601	1.26	1.37
CCCCC=C[C@@H](NC(=O)c1cccs1)c1ccccc1	0.0001	-2.49 (inactive)	0.15 (inactive)	-0.951 (inactive)	-0.548 (inactive)	0.801	0.261	0.0798	0.454	-0.216
O=C1O[C@@H](c2ccccc2)[C@@H](c2ccccc2)N2[C@@H](c3ccc(O)cc3)[C@]3(C(=O)Nc4ccc(C#CC5=CCCCC5)cc43)[C@@H](C(=O)O)[C@H]12	0.942	-2.52 (inactive)	-2.85 (inactive)	-0.0515 (inactive)	-1.12 (inactive)	1.75	0.198	0.198	0.637	0.146
O=C1N(CCS(=O)(=O)c2ccccc2)Cc2ccccc2[C@H]2OC(c3ccc(OCCCO)cc3)=N[C@@]12CCS(=O)(=O)c1ccccc1	1.05	-1.07 (inactive)	-0.447 (inactive)	0.881 (inactive)	-1.33 (inactive)	0.421	0.0831	0.307	-0.0941	0.806
COCCOC(=O)N1C(=O)[C@@]2(c3cc(C#CCC(C(=O)OC)C(=O)OC)ccc31)[C@H](c1ccccc1OCCO)N1[C@H](c3ccccc3)[C@H](c3ccccc3)OC(=O)[C@H]1[C@@H]2C(N)=O	0.53	-3.11 (inactive)	0.451 (inactive)	1.16 (inactive)	2.17 (inactive)	0.0558	0.137	0.402	0.689	1.52
COc1ccc(CCNC(=O)[C@@H]2c3ccccc3C(=O)N(Cc3ccc(OC(F)(F)F)cc3)[C@H]2c2ccc(CO)cc2)cc1	0.446	-2.71 (inactive)	-0.676 (inactive)	-0.475 (inactive)	-0.206 (inactive)	-0.0886	-0.0465	-0.271	0.366	-0.144
COC(=O)[C@@]1(Cc2ccccc2)[C@H]2c3cc(C(=O)N(C)C)n(Cc4cc(C)n(C)n4)c3C[C@H]2CN1C(=O)c1ccccc1	0.0704	-1.31 (inactive)	0.381 (inactive)	2.3 (inactive)	1.92 (inactive)	1.63	0.606	1.31	1.99	0.278
CCCCCN1CC=CC23O[C@@H]4/C=C\CCC(C)OC(=O)C4[C@H]2C(=O)N(CCCCCO)[C@@H]3C1=O (stereo not given in full)	-1.01	0.292 (inactive)	-1.35 (inactive)	-0.492 (inactive)	0.069 (inactive)	-1.33	-0.182	-0.798	0.815	-0.0084
CC(C)N1C(=O)C[C@@](C(=O)NCc2ccccc2)(c2ccc([N+](=O)[O-])cc2)[C@H]1c1ccc(CO)cc1	-0.214	-1.5 (inactive)	-0.936 (inactive)	1.03 (inactive)	-0.703 (inactive)	-0.939	0.0275	1.35	0.529	0.235
O=C1C2C=CC(C(O)c3ccc(-c4ccccc4)s3)N(n3cnnc3)C2C(=O)N1Cc1ccccc1 (stereo not given)	-0.18	-0.291 (inactive)	-0.669 (inactive)	0.481 (inactive)	0.288 (inactive)	-0.116	-0.0087	-0.412	-0.468	-0.683
C=CCOC(=O)[C@@H]1[C@H]2C(=O)O[C@H](c3ccccc3)[C@H](c3ccccc3)N2[C@H](c2ccc(OCCOC(=O)[C@@H]3C[C@@H]4C(=O)NCC(=O)N4[C@@H]3c3cccc(OCCO)c3)cc2)[C@@]12C(=O)Nc1ccc(I)cc12	1.02	0.0025 (inactive)	-0.0754 (inactive)	-0.545 (inactive)	-0.844 (inactive)	-0.0506	0.458	1.56	1.17	2.1
CCOC(=O)[C@H]1C/C=C/C[C@H](C(=O)OCC)C(=O)O[C@H]2[C@@H](OC)O[C@H](CO)[C@@H](OC(=O)Nc3ccc4c(c3)OCO4)[C@@H]2OC1=O	0.285	-6.55 (inactive)	-0.353 (inactive)	0.484 (inactive)	-1.61 (inactive)	-0.0265	0.0342	0.687	0.126	0.903
